# The whole screen tested about 39,000 compounds, of which about 1,500 (3.8%) were called active. Many of the other results were omitted from the sample, so actives are more common in it than they were.
# Tested on: HSkMC (human skeletal muscle cells)
# Assay: cytotoxicity call (relative viability < 0.9)
# Details: 10 µM
row,SMILES,cytotoxicity call
1,CC(=O)N1CCc2nc(C(N)=O)sc2CC1,inactive
2,Cc1noc(C)c1S(=O)(=O)Nc1ccc2c(c1)C(=O)N([C@H](C)CO)C[C@H](C)[C@H](CN(C)C(=O)Nc1ccc3c(c1)OCO3)O2,inactive
3,Cc1noc(C)c1NC(=O)Nc1ccc2c(c1)C(=O)N([C@H](C)CO)C[C@H](C)[C@H](CN(C)Cc1ccc3c(c1)OCO3)OCCCC[C@H](C)O2,inactive
4,C[C@H](CO)N1C[C@H](C)[C@H](CN(C)S(=O)(=O)c2ccccc2)Oc2ccc(NS(=O)(=O)c3ccccc3)cc2CC1=O,inactive
5,Cc1noc(C)c1S(=O)(=O)Nc1ccc2c(c1)C(=O)N([C@@H](C)CO)C[C@H](C)[C@@H](CN(C)C(=O)Nc1ccc(C(F)(F)F)cc1)OCCCC[C@@H](C)O2,inactive
6,CC[N+](C)(CC)Cc1ccccc1,inactive
7,C[C@@H]1CN([C@@H](C)CO)C(=O)c2cc(NC(=O)Nc3cccc4ccccc34)ccc2O[C@@H](C)CCCCO[C@H]1CN(C)C,inactive
8,CC(C)NC(=O)N(C)C[C@H]1Oc2cc(-c3ccccc3F)ccc2S(=O)(=O)N([C@H](C)CO)C[C@H]1C,inactive
9,O=C(O)[C@H]1C[C@H]2C(=O)NCC(=O)N2[C@H]1c1ccc(O)cc1,inactive
10,COc1ccccc1CNC(=O)C[C@H]1C[C@@H]2c3cc(NC(=O)NC4CCCC4)ccc3O[C@@H]2[C@@H](CO)O1,inactive
11,C[C@@H]1CN([C@H](C)CO)C(=O)c2cc(NC(=O)Nc3ccccc3)ccc2O[C@@H]1CN(C)C(=O)Nc1cccc2ccccc12,active
12,C[C@H](CO)N1C[C@H](C)[C@H](CN(C)Cc2ccc(C(F)(F)F)cc2)Oc2ccc(NC(=O)C3CCCCC3)cc2C1=O,inactive
13,O=C(C[C@H]1C=C[C@@H](NC(=O)c2ccncc2)[C@@H](CO)O1)NCc1ccncn1,inactive
14,C=C1[N-]O[N+](O)=C1CN(Cc1c(C)no[n+]1[O-])OC(C)=O,inactive
15,CCNC(=O)c1cc2c(c(-c3cccc(-c4cc5ccccc5o4)c3)n1)[C@@H](CCO)N(C(=O)NC(C)C)C2,inactive
16,C[C@@H]1CN([C@H](C)CO)C(=O)c2c(c3ccccc3n2C)-c2ccccc2CO[C@@H]1CN(C)C(=O)Nc1cccc(Cl)c1Cl,active
17,COC(=O)[C@@H]1CCCC1=O,inactive
18,C[C@@H]1CN([C@H](C)CO)C(=O)Cc2cc(NS(=O)(=O)c3cccs3)ccc2O[C@@H]1CN(C)Cc1ccc(Oc2ccccc2)cc1,active
19,C[C@H](CO)N1C[C@H](C)[C@@H](CN(C)C(=O)Nc2ccc(F)cc2)Oc2c(NS(=O)(=O)c3cn(C)cn3)cccc2C1=O,inactive
20,C[C@@H]1CN([C@@H](C)CO)C(=O)Cc2cc(NC(=O)Nc3ccc(C(F)(F)F)cc3)ccc2O[C@H]1CN(C)Cc1ccc(Cl)c(Cl)c1,active
21,CC(C)NC(=O)Nc1cccc2c1O[C@@H](CN(C)C(=O)Nc1ccc3c(c1)OCO3)[C@H](C)CN([C@H](C)CO)C2=O,inactive
22,C[C@H]1CN([C@@H](C)CO)C(=O)c2cccc(NC(=O)C3CCCCC3)c2O[C@H]1CN(C)Cc1ccc(Oc2ccccc2)cc1,inactive
23,C[C@@H]1CCCCO[C@@H](CN(C)C(=O)Nc2ccccc2)[C@@H](C)CN([C@H](C)CO)C(=O)c2cc(NS(=O)(=O)c3ccccc3)ccc2O1,inactive
24,C[C@@H]1CCCCO[C@@H](CN(C)C(=O)Nc2ccccc2)[C@H](C)CN([C@H](C)CO)C(=O)c2cc(NC(=O)Nc3ccccc3)ccc2O1,inactive

row,SMILES,cytotoxicity call
1,C[C@H](CO)N1C[C@H](C)[C@H](CN(C)Cc2ccncc2)OCCCC[C@H](C)Oc2ccc(NC(=O)c3ccccc3)cc2C1=O,inactive
2,CNC[C@H]1OCCCC[C@@H](C)Oc2ccc(NS(=O)(=O)c3cn(C)cn3)cc2C(=O)N([C@@H](C)CO)C[C@@H]1C,inactive
3,COc1ccccc1NC(=O)N(C)C[C@H]1Oc2ncc(C#CCN(C)C)cc2C(=O)N([C@@H](C)CO)C[C@H]1C,inactive
4,Cc1ccc(S(=O)(=O)Nc2ccc3c(c2)C(=O)N([C@@H](C)CO)C[C@H](C)[C@@H](CN(C)C(=O)NC2CCCCC2)OCCCC[C@H](C)O3)cc1,inactive
5,COc1ccc(NC(=O)Nc2ccc3c(c2)C(=O)N([C@@H](C)CO)C[C@H](C)[C@H](CN(C)C(=O)C2CCCCC2)OCCCC[C@H](C)O3)cc1,inactive
6,CCCc1cc(-c2nc(-c3ccc(C)cc3)cs2)ccn1,inactive
7,CO[C@@H](CN(C)S(=O)(=O)c1cccc(Cl)c1)[C@@H](C)CN([C@@H](C)CO)S(=O)(=O)c1ccc(Cl)cc1,inactive
8,C[C@H](CO)N1C[C@H](C)[C@@H](CN(C)C(=O)Nc2cccc(F)c2)Oc2cc(C#CC3(O)CCCC3)ccc2S1(=O)=O,inactive
9,O=C(Cn1ccc([N+](=O)[O-])n1)n1cccn1,inactive
10,CC(=O)N(C)C1(c2ccccc2)CCN(CCC[C@]2(c3ccc(Cl)c(Cl)c3)CCCN(C(=O)c3ccccc3)C2)CC1,active
11,O=C(OC[C@H]1O[C@@H](OC(=O)c2cc(O)c(O)c(O)c2)[C@H](O)[C@@H](O)[C@@H]1O)c1cc(O)c(O)c(O)c1,inactive
12,O=C(N[C@@H]1C=C[C@@H](CC(=O)N2CCOCC2)O[C@@H]1CO)c1ccc2c(c1)OCO2,inactive
13,CC(C)(N)c1ccccc1Br,inactive
14,Cc1ccc(S(=O)(=O)N(C)C[C@H]2OCCCC[C@H](C)Oc3ccc(NC(=O)Nc4ccc(F)cc4)cc3C(=O)N([C@@H](C)CO)C[C@@H]2C)cc1,inactive
15,C[C@@H]1CN([C@@H](C)CO)C(=O)Cc2cc(NC(=O)Nc3ccc(C(F)(F)F)cc3)ccc2O[C@@H]1CN(C)C(=O)Nc1ccccc1,active
16,C[C@@H]1CN([C@@H](C)CO)C(=O)c2cc(NC(=O)Nc3ccc(F)cc3)ccc2O[C@H]1CN(C)Cc1ccc(Oc2ccccc2)cc1,inactive
17,C[C@@H]1CN([C@@H](C)CO)C(=O)Cc2cc(NS(=O)(=O)c3ccc(Cl)cc3)ccc2O[C@H]1CN(C)Cc1ccc(Cl)c(Cl)c1,active
18,O=C(C[C@H]1C=C[C@H](NS(=O)(=O)c2ccc(F)cc2)[C@@H](CO)O1)NCCN1CCCCC1,inactive
19,C[C@@H]1CN([C@@H](C)CO)C(=O)c2cc(NC(=O)Nc3ccc(C(F)(F)F)cc3)ccc2O[C@H]1CN(C)Cc1ccc(C(=O)Nc2ccccc2N)cc1,inactive
20,C[C@@H](O)Cn1cnc2c1c(=O)n(C)c(=O)n2C,inactive
21,COC1=C(N)C(=O)c2nc(-c3nc(C(=O)O)c(C)c(-c4ccc(OC)c(OC)c4O)c3N)ccc2C1=O,active
22,COc1ccccc1-c1cccc(-c2nc(C(=O)NCc3ccncc3)cc3c2[C@H](CCO)N([S@@](=O)C(C)(C)C)C3)c1,active
23,COCC(=O)N1CC[C@]2(CC1)CN([C@@H](CO)c1[nH]c3cc(ccc3c12)OC)S(=O)(=O)C,inactive

# — the antibiotic and cytotoxicity screens of Wong et al. (2023)
